Assay results taken from PubChem BioAssay (NCATS).
Inconclusive results are not listed. Entries that show only a call come without a potency. The source made the active and inactive calls. Unless noted, calls come from the whole dose curve.

Legend:
[1] = qHTS for Inhibitors of the Functional Ribonucleoprotein Complex (vRNP) of Lassa (LASV) Arenavirus: LASV Primary Screen - GLuc reporter signal (AID 1347082; calls by dose curve; tested in HEK293 reporter line; note: nearly all actives have a fitted effect of over 60% in size)
[2] = biological target: Nucleoprotein (Lymphocytic choriomeningitis virus (strain Armstrong)) (UniProt P09992); test: qHTS for Inhibitors of the Functional Ribonucleoprotein Complex (vRNP) of Lymphocytic Choriomeningitis Arenaviruses (LCMV): LCMV Primary Screen - GLuc reporter signal (AID 1347086); note: nearly all actives have a fitted effect of over 70% in size
Nucleoprotein (Lymphocytic choriomeningitis virus (strain Armstrong)), sequence (P09992 whole entry, looked up): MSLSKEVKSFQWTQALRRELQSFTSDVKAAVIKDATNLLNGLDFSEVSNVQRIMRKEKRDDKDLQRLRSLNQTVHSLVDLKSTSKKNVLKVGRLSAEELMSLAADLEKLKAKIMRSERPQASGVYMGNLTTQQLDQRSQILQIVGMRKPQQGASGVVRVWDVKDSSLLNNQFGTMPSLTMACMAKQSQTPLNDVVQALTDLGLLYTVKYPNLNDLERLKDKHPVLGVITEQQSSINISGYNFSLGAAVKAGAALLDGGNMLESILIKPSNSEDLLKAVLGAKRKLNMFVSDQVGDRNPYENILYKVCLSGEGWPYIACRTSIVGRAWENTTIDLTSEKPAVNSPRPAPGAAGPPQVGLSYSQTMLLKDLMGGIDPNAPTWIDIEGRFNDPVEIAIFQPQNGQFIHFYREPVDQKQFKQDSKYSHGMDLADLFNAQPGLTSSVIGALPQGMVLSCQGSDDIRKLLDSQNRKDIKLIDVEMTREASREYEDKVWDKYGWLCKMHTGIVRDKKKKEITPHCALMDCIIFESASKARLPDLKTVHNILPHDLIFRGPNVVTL

[3] = qHTS for Inhibitors of the Functional Ribonucleoprotein Complex (vRNP) of Lymphocytic Choriomeningitis Arenaviruses (LCMV): Viability assay - alamar blue signal for LCMV Primary Screen (AID 1347085; calls by dose curve; tested in HEK293 reporter line; note: nearly all actives have a fitted effect of over 80% in size)
[4] = qHTS for Inhibitors of the Functional Ribonucleoprotein Complex (vRNP) of Lassa (LASV) Arenavirus: Viability assay - alamar blue signal for LASV Primary Screen (AID 1347083; calls by dose curve; tested in HEK293 reporter line; note: nearly all actives have a fitted effect of over 80% in size)
Potency is the fitted concentration of half-maximal effect.

Row | Structure (SMILES) | Potency [1] | Potency [2] | Potency [3] | Potency [4]
1 | N#Cc1ccc(COC[C@H]2O[C@@H](n3c(NCc4ccc(Cl)c(Cl)c4)nc4c(N)ncnc43)[C@@H](O)[C@@H]2O)cc1 | inactive | inactive |  | 
2 | O=C(Nc1ccc(F)c(C(F)(F)F)c1)Nc1nnc(-c2ccncc2)s1 | inactive |  | 13.7 µM (active) | 
3 | CC(C)OC(=O)C1=CN(C(=O)c2ccc(F)c(F)c2)CC(C)(C)c2c1[nH]c1ccccc21 | inactive | inactive |  | 
4 | N#Cc1ccc(NC(=O)Nc2ccccc2Br)c2n[nH]nc12 | inactive | inactive | inactive | 
5 | Cn1c(NCCN(CCO)CCCc2ccc([N+](=O)[O-])cc2)cc(=O)n(C)c1=O | inactive | inactive | inactive | 
6 | NC(=O)c1c(OCc2c(F)cc(Br)cc2F)nsc1NC(=O)NCCCCN1CCCC1 | inactive | inactive | inactive | 
7 | CC(C)(N)C(=O)N[C@H](COCc1ccccc1)C(=O)N1CCC2(CC1)CN(S(C)(=O)=O)c1ccccc12 | inactive | inactive | inactive | 
8 | COc1cc2c(cc1OC)[C@@H]1C(=O)c3ccc4c(c3O[C@@H]1CO2)C=CC(C)(C)O4 | 153 nM (active) | 243 nM (active) |  | 1.93 µM (active)
9 | CCOc1ccn(-c2ccc(F)cc2)c(=O)c1C(=O)Nc1ccc(Oc2ccnc(N)c2Cl)c(F)c1 | inactive | inactive | inactive | 
10 | O=c1[nH]nc(Sc2ncc([N+](=O)[O-])s2)n1-c1ccc2c(c1)OCCO2 | inactive | inactive |  | 
11 | CNCc1ccc(-c2[nH]c3cc(F)cc4c3c2CCNC4=O)cc1 | inactive | inactive | inactive | 
12 | CC(C)(C)c1cc(NC(=O)Nc2ccc(-c3cn4c(n3)sc3cc(OCCN5CCOCC5)ccc34)cc2)no1 | inactive | inactive | inactive | 
